From PubChem
This is a sample that favours compounds with a hit; in the whole collection about 12% have one here.
Sm TGR block: blocks Schistosoma mansoni thioredoxin glutathione reductase | purified TGR, DTNB reduction, TNB absorbance 405 nm | Potency, µM (series often up to 114 µM), usual class: inhibitors | 360,000 compounds, 3% hits | AID 485364; active = well fitted inhibition curve with a large enough effect; inconclusive = small, poorly fitted or top-dose-only effect; inactive = no such curve, though single readings can be large or run the other way; also: nearly all actives have a fitted effect of over 60% in size
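Kinetic colorimetric format: TGR-catalysed, NADPH-driven DTNB reduction monitored via TNB absorbance. Enzyme dispensed at 20 nM; compound exposure 15 min at room temperature before reaction start.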
Cycloheximide cs: counter-screen for Shiga toxin inhibitors: cycloheximide protein synthesis inhibition. max response, %. AID 2314. cell reporter, cycloheximide protein synthesis inhibition counterscreen. 300,000 compounds, 12% hits; in the data active = max response mostly above about 13%, no sharp cut-off; inactive = mostly below about 14%; also: read at 38.3 µM for the half of the compounds with a filed dose
Shiga toxin inh: blocks Shiga toxin action in Vero cells | Vero cells, Shiga toxin protein synthesis inhibition reporter | 290,000 compounds, 9.2% hits | inhibition, % at 38.7 µM | AID 2315; in the data active = inhibition mostly above about 28%, no sharp cut-off; inactive = mostly below about 43%
FMDV antiviral: blocks foot and mouth disease virus. AID 1159524. 410,000 compounds, 1.2% hits. Potency, µM (series often up to 57.9 µM), most hits filed as inhibitors. FMDV antiviral cell-based qHTS; calls by dose curve; tested in HEK293T cells; also: read-out not given here; nearly all actives have a fitted effect of over 45% in size
Hits are given with their value; n = inactive; u = inconclusive; x = no result shown; ! = a repeat was not active; [ ] = dose if it differs, or a comment.

SMILES	Sm TGR block	Cycloheximide cs	Shiga toxin inh	FMDV antiviral
CCOC(=O)/C=C1\CN(CCC(C)C)S(=O)(=O)c2ccccc21	56.2µM	n	n	n
COc1ccc(C(=O)NCC(c2ccc(N(C)C)cc2)N2CCc3ccccc32)cc1 (stereo not given)	n	x	x	n
O=C(N/N=C1/CN2CCC1CC2)c1cccc(O)c1	n	36	70	n
COc1ccc([C@H]2[C@H](C(=O)C(C)(C)C)N3N=Cc4ccccc4C3[C@]23N=C(c2ccccc2)OC3=O)cc1 (stereo not given in full)	n	n	n	n
CC[C@H](C)[C@H](NC(=O)[C@H](Cc1ccccc1)NC(=O)[C@H](CCC(=O)O)NC(=O)[C@H](CCCCN)NC(=O)[C@H](C)NC(=O)[C@H](C)NC(=O)[C@H](CCC(N)=O)NC(=O)CNC(=O)[C@H](CCC(=O)O)NC(=O)[C@H](CC(C)C)NC(=O)[C@H](Cc1ccc(O)cc1)NC(=O)[C@H](CO)NC(=O)[C@H](CO)NC(=O)[C@@H](NC(=O)[C@H](CC(=O)O)NC(=O)[C@H](CO)NC(=O)[C@@H](NC(=O)[C@H](Cc1ccccc1)NC(=O)[C@@H](NC(=O)CNC(=O)[C@H](CCC(=O)O)NC(=O)[C@H](C)NC(=O)[C@@H](N)Cc1cnc[nH]1)[C@@H](C)O)[C@@H](C)O)C(C)C)C(=O)N[C@@H](C)C(=O)N[C@@H](Cc1c[nH]c2ccccc12)C(=O)N[C@@H](CC(C)C)C(=O)N[C@H](C(=O)N[C@@H](CCCCN)C(N)=O)C(C)C	x	n	n	x
CC(C)c1nnc(NC(=O)C2CCCCC2)s1	n	13	20	n
CCN1CCN(Cc2ccc(NC(=O)c3ccc(C)c(NC(=O)c4cccc5[nH]ccc45)c3)cc2C(F)(F)F)CC1	n	52.5	93.6	17.8µM!
C/C(=N\Nc1ccc(C(=O)O)cc1)c1nc2ccccc2n1C	n	n	n	x
N#CCCN1CCN(C2=NC(=O)/C(=C\c3cccs3)S2)CC1	n	21.4	n	n
O=C(Nc1ccc(C(F)(F)F)cc1)C1CCCN(c2cnccn2)C1 (stereo not given)	n	x	x	n
CCN(CC)S(=O)(=O)c1ccc(/C=C/C(=O)Nc2ccc(F)c(F)c2F)cc1	n	36	38	u
Cc1ccc(C2c3cccn3CCN2S(=O)(=O)c2ccc([N+](=O)[O-])cc2)cc1 (stereo not given)	u	x	x	n
Cc1ccc(Nc2nnc(SCC(=O)Nc3ccccc3[N+](=O)[O-])s2)cc1	n	n	n	n
COc1ccc2c(CNCc3ccco3)c(C(=O)O)n(Cc3ccc(F)cc3Cl)c2c1	n	x	x	n
CCCCCCn1c(C(C)NC(=O)c2ccco2)nc2ccccc21 (stereo not given)	40µM	12	n	u
Cc1c(/C=N/NC(=O)c2ccc(Br)o2)cnn1C	n	38	57	n
CCn1c(Cl)c(C=O)s/c1=N\S(=O)(=O)c1ccccc1	0.32µM	n	n	u
Cn1cccc1CC(=O)N/N=C/C=C/c1ccccc1	n	25	82	n
S=c1[nH]ncn1/N=C/c1ccc(Br)cc1	n	n	n	n
c1ccc2sc(-c3ccncc3)nc2c1	n	44.2	50.8	n
CCCCNC(=S)Nc1ccc(Cl)cc1	n	n	45	n
COc1cccc(OCc2cc(C(=O)NC3CCOCC3)no2)c1	n	46	82	n
COc1ccc(C(=O)Nc2nccs2)cc1OC	n	27.6	n	n
Cc1ccccc1S(=O)(=O)NC1OC(=O)C(Oc2ccccc2)=C1Br (stereo not given)	8.9µM	n	n	n
CC(C)=CCCC1(C)C=Cc2c(c(C)cc3c2[nH]c2ccccc23)O1 (stereo not given)	x	x	x	n
SMILES	Sm TGR block	Cycloheximide cs	Shiga toxin inh	FMDV antiviral
Cn1c2ccccc2c(=O)c2cc(C#Cc3ccsc3)ccc21	u	9.3	n	n
O=C(NC1=NCCS1)Nc1ccccc1	n	35.9	65.0	n
Cn1c(SCc2ccccc2Cl)nc2ccccc21	n	53	76	n
Cc1ccc(-c2csc(N=C(N)N)n2)c(C)c1	n	36	37	n
CCOc1ccc(NC(=O)c2ccccc2CO)cc1	n	30.6	n	n
Cc1cccc(-c2nc3c(c(SCC(=O)N4CCOCC4)n2)Cc2c(CO)cnc(C)c2O3)c1	22µM	n	n	n
Cc1cc(C(=O)COc2cccnc2[N+](=O)[O-])c(C)n1Cc1ccco1	u	n	n	n
Cc1ccc2c(c1)C(=O)OC(C(=O)Nc1ncc(Cc3ccc(C(C)C)cc3)s1)C2 (stereo not given)	n	x	x	n
CCc1ccc(NC(=O)c2cccc(N3CCCS3(=O)=O)c2)cc1	n	x	x	n
COc1cccc(CSc2nc3n(n2)C(c2cccc(F)c2)C(C(=O)Nc2ccccc2C)=C(C)N3)c1 (stereo not given)	n	x	x	n
COc1cccc(CN=c2c([N+](=O)[O-])nn(-c3ccccc3C)n2O)c1	n	n	n	u
COc1cc2ccccc2cc1C(=O)Nc1ccc(Cl)cn1	n	16	x	n
O=C(NCC(O)c1ccccc1)c1cccs1 (stereo not given)	n	42	79	n
O=C(CSc1nc2ccccc2o1)NCC(=O)c1ccccc1	n	n	n	n
COc1ccc(C(=O)CSc2nnc(-c3ccco3)n2C)cc1	u	n	n	n
O=[N+]([O-])c1ccc(-n2cc(-c3ccccc3)nn2)cc1	n	14	n	n
Cn1cnnc1SCC(=O)N1N=C(c2ccc(Cl)cc2)CC1c1ccco1 (stereo not given)	32µM	n	n	n
CCN1CCN(c2nc(N(C)c3ccccc3)nc(N)c2[N+](=O)[O-])CC1	n	n	n	n
COc1ccc(NC(=O)CCn2c(-c3ccc(F)cc3)cc(C(C)=O)c2C)c(OC)c1	n	x	x	n
Cn1cc(C(=O)NCCc2ccccc2)c(=O)c2cc(S(=O)(=O)N3CCCCCC3)ccc21	n	x	x	n
COc1ccc(N2CCN(C(=O)c3oc4ccccc4c3NC(=O)CCc3cc(OC)no3)CC2)cc1	n	n	n	25µM
CC(=O)Nc1cccc(Oc2nc(-c3ccccn3)nc3ccccc23)c1	n	15	n	u
Cn1c(=O)cc2c3c(c(N4CCCCC4)ccc31)C(=O)c1ccccc1-2	n	n	n	n
Cc1ccc(S(=O)(=O)N2CCOC23CCN(C(=O)c2ccc(Cl)cc2Cl)CC3)cc1	7.9µM	n	n	n
Cn1c(O)c(C(c2ccncc2)c2c(O)n(C)c(=S)n(C)c2=O)c(=O)n(C)c1=S	16µM	n	n	n
SMILES	Sm TGR block	Cycloheximide cs	Shiga toxin inh	FMDV antiviral
COc1cc(-c2nc(CN(C)C(C)c3ccncn3)c(C)o2)ccc1F (stereo not given)	32µM	n	n	n
Cc1ccc(-c2cc3ncc4c(n3n2)-c2ccccc2OC4)cc1	n	x	x	n
Cc1oc(-c2ccc(Cl)cc2)nc1CSc1nnc(C)n2c1cc1sccc12	n	x	x	n
OCc1cn(-c2ccccc2)nc1-c1ccc(Br)cc1	n	32	33	n
COC(=O)[C@@H]1C[C@]2(OC(=O)c3ccccc3)C=CC(=O)C[C@@H]2N1C(=O)OCc1ccccc1	n	n	n	22µM
COc1ccc(NC(=O)c2cc3ccccc3oc2=O)cc1	x	x	x	n
CCCCn1c(=N)c(S(=O)(=O)c2ccc(Cl)cc2)cc2c(=O)n3cccc(C)c3nc21	n	x	x	u
Cc1ccc(Nc2nc(-c3ccncc3)cs2)cc1	n	47	119	n
CC(C)(C)OC(=O)N1CCC(c2nnc(SCc3ccccc3)o2)CC1	n	x	x	n
O=C(NC1CCCCC1)C(c1ccc(F)cc1)N(Cc1ccco1)C(=O)c1ccccn1 (stereo not given)	u	n	n	n
Cc1ccccc1-c1nc(CS(=O)(=O)CC(=O)NCCc2ccccc2)c(C)o1	u	n	n	n
COc1ccc(OC)c(NC(=O)CCc2c(C)nn(-c3ccc(N4CCCC4)nn3)c2C)c1	n	x	x	n
CC(=O)OCC(NC(=O)C(CCCCNC(=O)OCc1ccccc1)NC(=O)OC(C)(C)C)C1OC(n2cc(F)c(=O)[nH]c2=O)C(OC(C)=O)C1OC(C)=O (stereo not given)	x	n	n	x
O=C(Nc1ccc(Cl)cn1)c1cccc(F)c1	n	32	121	n
Cc1noc(-c2ccc(N3CCC(C)CC3)c([N+](=O)[O-])c2)n1	n	x	x	n
Cc1ccc(Oc2cnc3ccccc3n2)cc1	n	58	103	n
OCC#Cc1cnc2ccccc2c1	n	26	n	n
COc1cccc(CN2CCc3nnc(CCc4ccccc4)n3CC2)c1OC	x	x	x	n
CC(C)CN1CC2(CCN(C(=O)c3cccc(F)c3)CC2)C1	x	x	x	n
CCCOc1ccc(C(=O)CCN2CCCCC2)cc1	0.316µM	n	n	n
